# In ChEMBL document CHEMBL3433997, “St. Jude Leishmania screening dataset” (2016):
# How the values were obtained:
# Format in all cases: functional
# [1] = target: Solute carrier family 2, facilitated glucose transporter member 1 (Homo sapiens) (UniProt P11166); assay: ST_JUDE_LEISH: Cytotoxicity at 2uM final concentration against transgenic Leishmania Mexicana promastigotes LmGLUT1 that are glucose transport deficient and complemented with the human glucose transporter GLUT1. Activity is measured by DNA content using SYBR green in vitro
# [2] = target: Hexose transporter 1 (Plasmodium falciparum) (UniProt O97467); assay: ST_JUDE_LEISH: Cytotoxicity at 2uM final concentration against transgenic Leishmania Mexicana promastigotes LmPfHT that are glucose transport deficient and complemented with the Plasmodium falciparum hexose transporter. Activity is measured by DNA content using SYBR green in vitro
# [3] = target: Glucose transporter (Leishmania mexicana) (UniProt O61059); assay: ST_JUDE_LEISH: Cytotoxicity at 2uM final concentration against transgenic Leishmania Mexicana promastigotes LmGT2 that are glucose transport deficient and complemented with the L. Mexicana glucose transporter 2. Activity is measured by DNA content using SYBR green in vitro
# Sequence of Solute carrier family 2, facilitated glucose transporter member 1 (Homo sapiens) (P11166 whole entry): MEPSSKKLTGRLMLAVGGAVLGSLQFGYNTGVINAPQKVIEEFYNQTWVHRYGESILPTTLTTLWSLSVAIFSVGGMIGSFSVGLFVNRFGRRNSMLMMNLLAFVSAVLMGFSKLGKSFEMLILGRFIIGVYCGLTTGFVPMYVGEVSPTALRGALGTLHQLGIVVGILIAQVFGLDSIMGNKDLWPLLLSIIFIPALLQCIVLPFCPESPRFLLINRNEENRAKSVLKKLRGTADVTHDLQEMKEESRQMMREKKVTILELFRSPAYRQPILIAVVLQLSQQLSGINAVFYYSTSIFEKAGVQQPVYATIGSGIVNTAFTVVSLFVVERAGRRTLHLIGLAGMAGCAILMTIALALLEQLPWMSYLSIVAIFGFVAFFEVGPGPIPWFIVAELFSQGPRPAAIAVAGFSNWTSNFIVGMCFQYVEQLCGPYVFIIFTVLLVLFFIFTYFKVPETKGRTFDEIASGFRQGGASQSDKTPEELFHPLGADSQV
Compound,inhibition [1] [%],inhibition [2] [%],inhibition [3] [%]
Cc1csc2nc(-c3ccccn3)nc(Nc3ccncn3)c12,1.73,3.39,1.79
CCC[C@@H]([C@@H](CC1CCC(C)CC1)C(=O)N[C@@H](CO)C(=O)Nc1nccs1)N(O)C=O (stereo partly drawn),1.25,2.18,1.54
CCc1c[nH]c2c(N3CCCC3=O)cc(C(=O)N[C@@H](Cc3ccccc3)[C@H](O)CNC(C)(C)c3cccc(C(F)(F)F)c3)cc12,-1.29,-2.43,-0.27
Cc1cc(N[C@@H](Cc2ccccc2)C(=O)NCCOc2ccccc2)nc(NCCOc2ccccc2)n1,1.88,0.27,2.71
Cc1ccc(Cl)c2sc(N3CCN(C(=O)c4ccc([N+](=O)[O-])o4)CC3)nc12,62.4,54.6,27.6
CC1CN(Cc2csc(Nc3ccccc3)n2)CC(C)O1 (stereo not drawn),-0.51,0.99,3.5
CCn1cc(-c2cc(C(=O)Nc3ccc(OC)cc3C)c3ccccc3n2)c(C)n1,7.19,4.56,3.97
c1cc(CN2CCc3ccccc3CC2)cc(-c2c[nH]c3nc(NC4CCCC4)ncc23)c1,-0.02,-0.68,0.91
CCOc1ccc(NC(=O)c2ccc(NCCCN3CC(C)CC(C)C3)c([N+](=O)[O-])c2)cc1 (stereo not drawn),2.9,0.9,1.09
Cc1ccc(Cc2cccc3nc(N)nc(N)c23)cc1,1.2,0.71,-0.6
COCCN1CCC(CN(C)CC(C)(C)c2nc(-c3ccc(Cl)c(O)c3)c(-c3ccncc3)[nH]2)CC1,2.73,5.16,0.55
N=c1n(Cc2ccccc2)c2ccccc2n1CC(O)c1ccc(Cl)cc1 (stereo not drawn),1.36,2.09,1.14
CC(C)CNCc1cccc(-c2ccccc2CN(C(=O)NCCc2ccccc2)C2CCN(Cc3ccccc3)CC2)c1,13.1,11.4,8.25
CC(C)Nc1nc(NCCc2c[nH]cn2)nc(Nc2ccc(Oc3ccccc3)cc2)n1,2.08,2.71,-1.98
O=C(NC1CC1)c1cnc(N2CCCC(c3ccccc3)C2)c(Cl)c1 (stereo not drawn),0.97,-0.31,-4.58
C=CCn1c(Cc2ccccc2)nnc1Sc1ccc(C#N)c([N+](=O)[O-])c1,3.36,3.11,2.02
Cc1nc(N)nc(N)c1C#CC1CCCC1,5.81,6.82,2.76
Nc1nc(N)c2cc(CNc3ccc(Cl)c(Cl)c3)ccc2n1,8.27,6.41,-0.28
CC(C)(CNCCOc1ccc(Cl)cc1)c1nc(-c2ccnc(N)n2)c(-c2ccc(Cl)c(O)c2)[nH]1,2,1.8,0.27
O=[N+]([O-])c1cccc(NC(=S)N2CCCN(Cc3ccc(C(F)(F)F)cc3)CC2)c1,2.92,4.79,3.25
Nc1cccc(CNCc2ccc(-c3cccc(-c4nc5cc(F)ccc5[nH]4)c3)cc2)c1,-0.29,-1.11,-1.93
CCOc1cc(/C=N/Nc2nc3ccccc3[nH]2)ccc1OCc1ccc([N+](=O)[O-])cc1,5.62,4.53,4.41
CC1CN(c2ccc(NC(=O)c3cccs3)cc2)CCN1Cc1cccc(F)c1 (stereo not drawn),-0.49,-0.85,3.41
O=C(NC(CCCN1CCC(c2ccccc2)CC1)c1ccc(Cl)c(Cl)c1)c1cc(C(F)(F)F)cc(C(F)(F)F)c1 (stereo not drawn),2.06,1.99,1.89

Compound,inhibition [1] [%],inhibition [2] [%],inhibition [3] [%]
CCN1CCN(CCCNc2c3ccc(Cl)cc3nc3ccc(OC)cc23)CC1,9.58,9.46,8.38
CC(C)CCn1c(Sc2ccc(C#N)c([N+](=O)[O-])c2)nnc1-c1ccccc1Cl,4.86,3.76,1.46
COc1cc(NC(=O)c2c(-c3c(Cl)cccc3Cl)noc2C)c(OC)cc1Cl,3,4.65,3.12
CC(C)(C)CCN1CCC(CNC(=O)c2cc(-c3cccc(Cl)c3)cs2)C1 (stereo not drawn),0.6,-0.8,-1.21
CC(C)COc1ccc(Cl)cc1Cc1nc(-c2nc3ccc(CN4CCN(C)CC4)cc3[nH]2)co1,8.24,7.62,7.58
NS(=O)(=O)c1ccccc1Nc1nc(Nc2ccc(N3CCOCC3)cc2)nc2c1CCC2,11.1,4.49,3.91
CC1(C)NC(N)=NC(=N)N1OCCOc1cccc(C(F)(F)F)c1,1.04,0.2,2.45
NC(=O)C1CCN(Cc2ccc(-c3cccc(-c4nc5cc(F)ccc5[nH]4)c3)cc2)CC1,-0.89,-0.57,-1.49
CCCc1cc2c3c(N)nc(N)nc3ccc2n1C(CC)CC,46.3,54.9,42.6
O=C(N[C@H]1CCN(Cc2ccc(OCCCN3CCCCC3)cc2)C1)c1ccc2ccccc2c1,4.56,6.47,2.1
Cc1noc(C)c1-c1cccc(CNCc2ccc(-c3cccc(-c4nc5cc(C(F)(F)F)ccc5[nH]4)c3)cc2)c1,-0.48,1.3,1.67
Cc1cc(CNCCCCCCCNCc2ccc(Cl)cc2)ccc1O,0.64,3.98,0.81
Nc1cccc(CNCc2ccc(-c3ccc(-c4nc5ccccc5[nH]4)s3)cc2)c1,2.71,-0.53,2.48
O=C(Cn1c(CCc2cccc(F)c2F)nc(=O)c2ccccc21)N(Cc1ccc(-c2ccc(C(F)(F)F)cc2)cc1)C1CCN(C2CCOCC2)CC1,1.91,2.37,1.17
N#Cc1cccc(NC(=O)c2ccc(S(=O)(=O)NCC3CCCN3CC3CCCCC3)cc2)c1 (stereo not drawn),2.47,4.27,1.88
CCOC(=O)c1ccc(Nc2cc(Nc3ccc(C(=O)OCC)cc3)nc(C)n2)cc1,7.7,35.2,3.24
Cc1cccc2nc(-c3cccc(-c4cccc(CNCc5cccc(N)c5)c4)c3)[nH]c12,1.24,2.66,1.47
CCCCCN1CCC(NS(=O)(=O)c2cccc(C(=O)Nc3ccc(Cl)cc3)c2)CC1,-0.5,1.63,2.4
CCO[C@H]1CN[C@H](C#Cc2cc3c(Nc4ccc(OCc5cccc(F)c5)c(Cl)c4)ncnc3s2)C1,0.74,3.65,3.03
N#Cc1ccc(C=Cc2nccc3c2[nH]c2ccccc23)cc1,10.9,9.49,9.13
COc1ccc(C(c2ccc(N(C)C)cc2)c2ccc(N(C)C)cc2)cc1,95.3,94.5,84.9
CO/C(=C\C=C\c1cc2cc(Cl)c(Cl)cc2[nH]1)C(=O)NC1CC2CCCC(C1)N2C (stereo not drawn),1.7,0.66,5.12
COc1ccc(NC(=O)c2cc(NC(=O)C3(N)CC3)c(=O)n(Cc3ccc(C(N)=O)cc3)c2)cc1,0.5,3.44,2.12
CCCCCN1CCC(NC(=O)c2ccc(C(=O)Nc3ccc(C(C)C)cc3)cc2)CC1,-0.86,-0.06,-5.29

Compound,inhibition [1] [%],inhibition [2] [%],inhibition [3] [%]
Cc1ccc(NC(=O)c2cccc(CN3CCCN(Cc4cccc(O)c4)CC3)c2)cc1C,4.69,3.38,4.38
COc1cc2nc(SCC(C)C)n(CCCn3ccnc3)c(=N)c2cc1OC,3.51,6.49,3.6
O=C(NC1CCN(Cc2ccccc2)CC1)c1cccc(Nc2nc(-c3ccccc3)cs2)c1,9.1,8.88,2.09
c1ccc(-c2cc(NCCCCCCCCNc3cc(-c4ccccc4)nc4ccccc34)c3ccccc3n2)cc1,105,104,83.4
O=c1cc(NCCCNCc2scc(I)c2I)[nH]c2ccccc12,4.34,5.49,4
Clc1ccc(-c2ccc(C=NNc3nc(=Nc4ccccc4)[nH]c(=Nc4ccccc4)[nH]3)o2)cc1Cl,-3.26,-1.12,7.88
c1cc(CNCCN2CCNCC2)cc(-c2cccc(-c3nc4ccccc4[nH]3)c2)c1,1.08,1.4,0.14
Cc1cc(N)c2cc(NC(=O)c3ccc4ccccc4c3)ccc2n1,3.68,4.64,3.57
O=C(Nc1ccccc1Cl)N(Cc1cc(Cl)cc(Cl)c1)CC(O)COc1ccc(Cl)c(F)c1 (stereo not drawn),2.94,2.72,-2.7
CN(C)CCN(Cc1ccccc1-c1ccc(CNCCc2ccccc2)cc1)C(=O)c1ccccc1,3.46,2.83,3.1
O=C(NC1CCC(N2CCCC(OCc3ccccc3)C2)CC1)c1cc2ccccc2[nH]1 (stereo not drawn),0.93,3.87,-1.89
CC(=O)c1ccc(Nc2c(C(N)=O)cnc3cc(-c4c(C)noc4C)ccc23)cc1,8.14,6.39,5.76
CCCCCCCN(CCCCCCC)CCNc1cc(C)nc2ccccc12,6.37,5.18,4.49
Cc1nn(CC(C)C)c2sc(C(=O)N3CCN(S(=O)(=O)c4ccc(C#N)cc4)CC3)cc12,10.3,8.28,5.07
COc1ccc(C(=O)N2CCC(C(=O)NC(C)c3ccc(-n4ccnc4)cc3)CC2)c2ccccc12 (stereo not drawn),-1.06,-0.1,-0.59
Cc1ccccc1C1CCN(C2CCC(NC(=O)/C=C/c3cc(F)ccc3F)CC2)CC1 (stereo not drawn),1.51,2.73,3.64
O=[N+]([O-])c1ccc(C=NNc2nc3ccccc3[nH]2)cc1,-0.91,0.53,-0.44
CCc1cn2c3c(cc(C(=O)N[C@@H](Cc4cc(F)cc(F)c4)[C@H](O)CNC4CCOCC4)cc13)N(C)S(=O)(=O)CC2,0.86,-1.91,-0.48
N=c1n(CCN2CCCCC2)c2ccccc2n1CC(O)c1ccc(Cl)c(Cl)c1 (stereo not drawn),1.22,-0.46,1.58
N=C(Nc1cccc(Cc2ccccc2)n1)Nc1ncccn1,2.06,1.79,1.88
O=S(=O)(c1ccc(OC(F)(F)F)cc1)C1CC2CCC(C1)N2S(=O)(=O)c1ccc(Cl)c(C(F)(F)F)c1 (stereo not drawn),11.6,12.9,10.4
O=C(Cn1c(=O)cnc2ccccc21)Nc1cccc(C(=O)Nc2cccc(C(F)(F)F)c2)c1,1.09,3.37,1.93
O=C(Cn1c(CCc2cccc(F)c2F)nc(=O)c2ccccc21)N(CCN1CCCCC1)Cc1ccc(-c2ccc(C(F)(F)F)cc2)cc1,6.02,4.32,4.32
